Results from PubChem BioAssay (NCI).
The panel holds about 79,000 compounds, 15% with a hit somewhere; the sample as a whole holds those more often. Unmarked numbers belong to inactive results. Active and inactive are the calls of the source. No stated cut-off is given here; in the data, active means growth inhibition above about 70%; inactive means the rest.

Assays:
[1] = NCI Yeast Anticancer Drug Screen. Data for the rad50 strain (AID 155);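 further: 0% = growth of vehicle-only cultures of the same strain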; conditions: S. cerevisiae rad50 strain growth inhibition; at 50.0 µM; active compounds read high
Summary of the method: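 Readout: growth inhibition relative to vehicle-treated cultures. Compound exposure was carried out in a genetically defined yeast strain deficient in DNA damage repair.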

[2] = NCI Yeast Anticancer Drug Screen. Data for the mec2-1 strain (AID 157); conditions: S. cerevisiae mec2-1 strain, at 50.0 µM, active compounds read high
Summary of the method: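 Cells of the genetically defined mec2-1 yeast strain are incubated with test compound. Inhibition of growth is calculated against vehicle-treated controls.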

[3] = NCI Yeast Anticancer Drug Screen. Data for the sgs1 mgt1 strain (AID 161);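 further: 0% = growth of cultures given vehicle only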; conditions: S. cerevisiae sgs1 mgt1 strain, at 50.0 µM, active compounds read high
Summary of the method: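 Read-out: growth inhibition vs vehicle controls. Cells: mutant yeast strain deficient in DNA damage repair.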

[4] = NCI Yeast Anticancer Drug Screen. Data for the cln2 rad14 strain (AID 165);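 further: 0% = growth equal to vehicle treated cultures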; conditions: S. cerevisiae cln2 rad14 strain, at 50.0 µM, active compounds read high
Summary of the method: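 The screen exposed genetically defined yeast (cln2 rad14) to test compounds and scored growth inhibition relative to vehicle-treated controls.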

[5] = NCI Yeast Anticancer Drug Screen. Data for the bub3 strain (AID 167); conditions: S. cerevisiae bub3 mutant strain, at 50.0 µM, active compounds read high
Summary of the method: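 Readout: yeast growth inhibition, expressed relative to vehicle-only wells. The test organism is a mutant strain from a panel with lesions in DNA repair or checkpoint genes.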

[6] = NCI Yeast Anticancer Drug Screen. Data for the mlh1 rad18 strain (AID 175); conditions: S. cerevisiae mlh1 rad18 strain growth inhibition; at 50.0 µM; active compounds read high
Summary of the method: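 Compound-treated yeast growth, normalised to vehicle controls. Strain bears defined DNA repair mutations.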

Compound	growth inhibition [1]	growth inhibition [2]	growth inhibition [3]	growth inhibition [4]	growth inhibition [5]	growth inhibition [6]
NC(CSCc1ccccc1)P(=O)(O)O (centres undefined)	8.35%	0.55%	0.2%	-7.45%	-2.45%	-1.55%
CCOC1CS(=O)(=O)CC(OCC)O1 (centres undefined)	3.35%	6.05%	4.9%	-30.6%	-8.35%	13.8%
CC(N)C(=O)NC(C(=O)NC1C(O)OC(CO)C(O)C1O)C(C)C (centres undefined)	6.1%	-17.2%	-17.4%	7.95%	7.1%	-5.75%
O=CCS	-0.2%	4.85%	-5.6%	-38%	-31.2%	7.15%
CCn1c(=O)c2[nH]c(-n3c(Cl)nc4c3c(=O)n(CC)c(=O)n4CC)nc2n(CC)c1=O	31.1%	2.8%	2.9%	14.2%	-0.5%	21.4%
Cc1ccc(C(C)C)c(OC(=O)NCCCCCCNC(=O)Oc2cc(C)ccc2C(C)C)c1	-11%	-4.2%	10.7%	11.1%	-7.2%	9.05%
CCOC(=O)NC(C)=O	-10.4%	-27.9%	14.1%	-16.3%	-19.3%	-20.8%
COc1ccc(C(=O)NNC(=O)c2ccccc2)cc1	11.9%	-42.5%	-14.8%	10.1%	-1.1%	-14.2%
Nc1cccc2c1C(=O)c1cccc(N)c1C2=O	7.65%	16.4%	8.4%	-7.35%	8.2%	21.9%
O=C(Oc1ccc(OC(=O)c2ccccc2)c(C2CCCCCC2)c1)c1ccccc1	32.9%	-1.75%	25.1%	14.3%	7.1%	9%
Cc1ccc2nc(NC(=O)OCc3ccccc3)sc2c1	4.1%	20.1%	-11.8%	6.95%	8.6%	9.65%
Fc1ccc(C(Nc2nncs2)Nc2nncs2)c(F)c1	-0.8%	-13.8%	12.6%	-44.1%	-35.8%	9.7%
O=C(NCO)NCOCn1c(=O)n(CO)c(=O)n(CO)c1=O	5.05%	-22.6%	-2.5%	29.9%	9.7%	-15.9%
On1ccc(N2CCOCC2)cc1=NC1CCCCC1	25.9%	14.9%	14.5%	17.6%	3.7%	25.7%
CC(SCCNC(N)=O)C(N)=O (centres undefined)	-16.1%	-7.8%	-6.6%	-28.4%	7.25%	-14.4%
CC(Nc1ccc(Cl)c(Cl)c1)C1CCOC1=O (centres undefined)	85.5% (active)	97% (active)	94.8% (active)	80% (active)	94.8% (active)	95.5% (active)
CCO/C=C(/C#N)C(=O)OCC	-6.8%	-11.9%	-20.3%	-27.6%	-14.3%	0.85%
O=C(O)c1ccccc1Sc1ccc([N+](=O)[O-])cn1	33.2%	5.1%	2.15%	-15.8%	6.4%	44.7%
Cc1ccc([N+](=O)[O-])cc1S(=O)(=O)O	24.4%	13.2%	21.8%	11.7%	20%	2.45%
CC1(C(=O)O)CCCC1C(CCC(=O)O)C(=O)O (centres undefined)	-13.8%	15.1%	0.55%	-19.6%	-6.9%	-35.1%

Compound	growth inhibition [1]	growth inhibition [2]	growth inhibition [3]	growth inhibition [4]	growth inhibition [5]	growth inhibition [6]
CCCCC(=O)C(CC)(c1ccccc1)N(C)C (centres undefined)	-11.7%	-31.1%	-9.4%	-21.2%	-2.35%	-17.9%
CCc1cccc(C(C)C)c1NC(=O)C(=O)C(CC(=O)Nc1ccc(Cl)c(Cl)c1)C(=O)OC (centres undefined)	-1.85%	3.6%	-2.65%	15.8%	14.8%	7.7%
N#CCCN(C1=NN(C(=O)CC(=O)Nc2ccccc2Cl)C(c2ccccc2)C1)c1ccc(Cl)cc1 (centres undefined)	28.4%	19.1%	-10.1%	25.9%	16.1%	3.95%
Cc1ccc(OCCNCCO)cc1	23.3%	-11.4%	6.3%	10.4%	-1.2%	18.2%
CCOC(=O)NN(C(=O)OCC)c1c(NN)n(C)c(=O)n(C)c1=O	2.7%	-19.7%	9.2%	-10.4%	12.4%	-11.5%
CC(C)Oc1ccc(CCOC(=O)Nc2cccc3ccccc23)cc1	-0.5%	0.85%	2%	6.65%	3.8%	9.5%
O=S(=O)(O)NNc1ccc(N=Nc2ccccc2)cc1	0.2%	-12.9%	-3.95%	11.3%	-0.75%	4.75%
CC/C(=C\c1ccc(Cl)cc1)c1ccncc1	99.2% (active)	99.5% (active)	99.1% (active)	99% (active)	99.2% (active)	99.2% (active)
O=C1OCC(O)=C1C(c1ccc(Cl)cc1)c1cc2c(cc1O)OCO2 (centres undefined)	-19.9%	-16.7%	-28.1%	-16.3%	0.05%	-37.5%
CCN(CC)CCS(=O)(=O)CCS(=O)(=O)CCN(CC)CC	18.5%	10.9%	25.2%	25.2%	4.4%	14.2%
O=C(NCCCc1ccccc1)Nc1ccccc1	16.4%	-0.65%	-8.05%	-10.4%	-1.35%	3.45%
CC(C)(C)OC(=O)NC(CCCCNC(=O)OCc1ccccc1)C(=O)NCCNc1ccc(NCCNC(=O)C(CCCCNC(=O)OCc2ccccc2)NC(=O)OC(C)(C)C)c2c1C(=O)c1ccccc1C2=O (centres undefined)	-3.7%	0.1%	-27.4%	-1.4%	-31.6%	-52.8%
Cc1cc2nc(NN)[nH]c2cc1C	5.15%	7.15%	-17.5%	-10%	-26.4%	22.1%
CCOC(=O)Cn1c(=O)c2ccccc2c2cc([N+](=O)[O-])ccc21	-6.45%	11.3%	13.2%	5.95%	-3.65%	-11.7%
COc1ccc(/C=N/N2CCN(/N=C/c3ccc(OC)c(OC)c3)CC2)cc1OC	22.9%	0.65%	3.25%	19.1%	-1.75%	1.15%
Cc1nc(C(=O)N=C(N)N)c(N)nc1-c1ccccc1	-22.6%	-4.3%	-7.7%	-28.2%	-4.8%	-4%
COC(=O)C1=CN=C(C(=O)OC)NN1	13.9%	0.25%	-8.6%	15.8%	-4.45%	3.15%
CCOC(=O)c1ccc(N=Cc2cccs2)cc1	-1.9%	28.4%	17.1%	9.5%	0%	17.4%
COc1cccc(C2c3cc4c(cc3OC(Nc3ccccc3)C2C)OCO4)c1OC (centres undefined)	-28.4%	6.25%	-28.1%	3.35%	-36.9%	-21.4%
